Only some compounds are listed: those with a hit (about 18% of all), similar ones and a draw of the others.
PLK1 PBD inh: blocks phosphopeptide binding to human PLK1 polo-box domain. P53350. Plk1 PBD binding of FITC phosphopeptide, fluorescence polarization. Potency, µM, inactives show max response, negative = inhibition, usual class: inhibitors. 360,000 tested, 2.8% active. AID 720504; further: series mostly up to about 57 µM; nearly all actives have a fitted effect of over 65% in size
GCN5L2 inh: inhibitors of human GCN5L2 histone acetyltransferase | GCN5L2 HAT assay, ThioGlo1 CoA-SH fluorescence | 390,000 tested, 0.21% active | Potency, µM (doses to about 58.9 µM), for the others: at the highest dose activity change, negative = inhibition, most hits filed as inhibitors | Q92830
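Enzyme at 20nM final was mixed with library compounds for 15 min at room temperature. Peptide H3(1-25) at 75uM, acetyl-CoA at 70uM and ThioGlo1 at 50uM were then added. Plates were read immediately and after 20 min (Ex340nm/Em540nm).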
VDR inh: inhibitors of human vitamin D receptor; 400,000 tested, 0.93% active; AID 504847; P11473; Potency, µM, inactives show max response, negative = inhibition, actives largely listed as inhibitors; VDR-SRC2-3 peptide fluorescence polarization, 2 h
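Signal is fluorescence polarization, reporting how far test compounds block the interaction of VDR with the SRC2-3 coregulator peptide after a 2 h room-temperature incubation.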
TDP1 block: blocks human tyrosyl-DNA phosphodiesterase 1 | Q9NUW8 | recombinant TDP1, AlphaScreen DNA substrate cleavage | Potency, µM (highest dose often 130 µM), without a hit: top-dose activity change, negative = inhibition, usual class: inhibitors | 350,000 tested, 0.28% active | AID 485290; further: nearly all actives have a fitted effect of over 40% in size
Target sequence (Q9NUW8 whole entry, looked up): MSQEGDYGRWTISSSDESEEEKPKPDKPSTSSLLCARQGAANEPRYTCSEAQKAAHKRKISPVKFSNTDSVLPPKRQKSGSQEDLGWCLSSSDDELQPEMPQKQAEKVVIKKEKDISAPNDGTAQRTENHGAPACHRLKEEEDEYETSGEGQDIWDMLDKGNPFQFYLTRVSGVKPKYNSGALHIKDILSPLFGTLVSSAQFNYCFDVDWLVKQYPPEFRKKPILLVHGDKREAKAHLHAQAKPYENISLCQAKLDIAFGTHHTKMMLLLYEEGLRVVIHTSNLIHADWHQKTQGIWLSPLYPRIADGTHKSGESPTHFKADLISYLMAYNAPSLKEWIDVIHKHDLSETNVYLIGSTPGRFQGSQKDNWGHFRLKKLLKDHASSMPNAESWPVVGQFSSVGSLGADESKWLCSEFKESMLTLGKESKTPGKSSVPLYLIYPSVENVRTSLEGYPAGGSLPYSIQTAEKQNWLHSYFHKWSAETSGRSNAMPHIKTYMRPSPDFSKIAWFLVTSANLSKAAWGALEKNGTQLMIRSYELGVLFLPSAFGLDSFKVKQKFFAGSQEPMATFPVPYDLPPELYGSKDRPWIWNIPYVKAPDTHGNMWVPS
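Here, a 5' biotin and 3' phosphotyrosine-FITC DNA oligonucleotide reports Tdp1 activity: intact substrate bridges AlphaScreen beads, while cleavage leaves a 3' phosphate and drops signal. All incubations at room temperature.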
TDP1 cell CPT: growth inhibition of DT40 Tdp1-/-;hTDP1 cells with camptothecin (screen for TDP1 inhibitors); chicken DT40 Tdp1-/-;hTDP1 cells + 20 nM CPT, ATP luminescence, 48 h; Potency, µM (series often up to 46.2 µM), without a hit: top-dose activity change, negative = growth inhibition, most hits filed as inhibitors; 420,000 tested, 12% active; AID 686979; further: nearly all actives have a fitted effect of over 55% in size
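Chicken DT40 Tdp1-/- cells stably complemented with human TDP1 were seeded at 400 cells/well in medium containing 20 nM camptothecin, exposed to pin-transferred compounds, and grown at 37 °C for at least 48 hr. Viability was read as ATP luminescence.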
DT40 TDP1 no CPT: qHTS for Inhibitors of human tyrosyl-DNA phosphodiesterase 1 (TDP1): qHTS in cells in absence of CPT; DT40 Tdp1-/- hTDP1 cells, no CPT, ATP luminescence, 48 h; 420,000 tested, 15% active; Potency, µM (series often up to 46.2 µM), inactives show at the highest dose activity change, negative = growth inhibition, actives largely listed as inhibitors; further: nearly all actives have a fitted effect of over 55% in size
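Growth of hTDP1-complemented DT40 Tdp1-knockout cells is measured by ATP luminescence after at least 48 hr compound exposure at 37 °C, with DMSO substituting for the 20 nM CPT used in the parallel screen.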
* hit, by the source's call; ? = inconclusive; · = no result shown; [ ] = remark or other dose. The call rests on the fitted dose curve; in most records, active means well fitted curve in the direction sought with a large enough effect; inconclusive means small, poorly fitted or top-dose-only effect, or another doubt; inactive means no such curve, though single readings can be large; an effect the other way counts as inactive or inconclusive. On the % scale 0 is the no-effect control and ±100 the full control effect; potency means the concentration at half of the fitted maximal effect.

SMILES | PLK1 PBD inh | GCN5L2 inh | VDR inh | TDP1 block | TDP1 cell CPT | DT40 TDP1 no CPT
O=C(CSc1nc2ccccc2c(=O)n1CC1CCCO1)Nc1ccc(F)cc1 (stereo not given) | 1% | -6% | 3% | 21% | ? | ?
CC(=O)c1cccc(NC(=O)c2nc(-c3ccccc3)n(-c3ccccc3C)n2)c1 | · | -12% | 14% | 9% | 26µM* | 21µM*
Cc1ccc(S(=O)(=O)Nc2cccc(-c3ccc4nnc(C)n4n3)c2)s1 | -3% | 0% | -9% | -5% | -28% | ?
CN(CC(=O)Nc1ccc(Cl)cc1)C(=O)c1cccc(S(=O)(=O)N2CCN(Cc3ccccc3)CC2)c1 | 1% | -14% | 4% | 6% | 5.8µM* | 5.2µM*
Cc1ccc(C(=O)COC(=O)c2cc(=O)[nH]c3ccccc23)cc1C | -6% | -2% | -2% | -6% | -3% | -24%
Cc1cc(=O)[nH]c(NN=Cc2cc(Br)ccc2O)n1 | -7% | · | 18% | · | 2.6µM* | 2.9µM*
COc1ccc(CCNC(=O)c2nc(SCc3ccc(F)cc3)ncc2Cl)cc1OC | · | -6% | -5% | 0% | 21µM* | ?
O=C(NCc1ccc(Cl)cc1)c1ccc(CSCc2cccc(Cl)c2)o1 | · | -5% | -1% | -10% | -26% | ?
O=S(=O)(c1ccc(NC(=S)Nc2ccccc2)cc1)N1CCOCC1 | -19% | -1% | -13% | -5% | -9% | -27%
Cc1cc(Nc2cccc(Cl)c2)nc2ccc(NC(=O)Cc3c(F)cccc3Cl)cc12 | · | -12% | 12% | -2% | 13µM* | 7.3µM*
Cn1cnc2c(=O)oc3ccc(S(=O)(=O)Nc4ccc(F)cc4)cc3c21 | · | -1% | 7% | 3% | -7% | -10%
O=C(c1ccc(Cl)c([N+](=O)[O-])c1)N1CCN(C(=O)c2ccco2)CC1 | -11% | 0% | -9% | 0% | -10% | -29%
COC(=O)C1CCN(Cc2ccc3c(c2)CN(C(=O)c2cc4cc(F)ccc4[nH]2)CCO3)CC1 | · | · | · | · | -10%[9.04 µM] | 15µM*
CC[C@]12CCCN3CCc4c(n(c5ccccc45)C(=O)C1)[C@H]32 | · | · | · | 10% | 11µM* | 9.4µM*
CN1CCN(C(=O)C2CC(=O)N(c3ccc(Cl)cc3)C2)CC1 (stereo not given) | 2% | 5% | 10% | 2% | -1% | -1%
Cc1ccccc1-c1nnc(SCC(=O)Nc2cccnc2Cl)o1 | 10% | 1% | 5% | 0% | 13µM* | 16µM*
COc1cc(OC)nc(Oc2cc(C=O)ccc2OC)n1 | -9% | 1% | -15% | · | -6% | -36%
COc1ccc(NC(=O)C(C)n2nc(-c3ccc(C)c(C)c3)ccc2=O)cc1OC (stereo not given) | · | -6% | 6% | 5% | 23µM* | 16µM*
COC(=O)c1ccc(NC(=O)C2CCN(S(=O)(=O)c3ccc4c(c3)CCCN4C(C)=O)CC2)cc1 | · | -4% | 6% | 2% | ? | ?
CCOC(=O)c1ccc(CNCc2ccccc2)cc1 | -19% | -2% | -12% | 0% | -9% | ?
O=C(COc1ccc(/C=N/NC(=O)c2cc3ccccc3o2)cc1Cl)Nc1ccccc1 | -14% | 0% | -8% | 4% | 5.2µM* | 6.5µM*
CC(C)[C@@H]1[C@H]2CC[C@H](C2)[C@H]1N | · | · | · | 6%[56.1 µM] | 14% | 8%
COc1ccc(C2N(C(=O)c3ccccc3)CCN2C(=O)c2ccc(C)cc2)cc1 (stereo not given) | -6% | -4% | -12% | 5% | 29µM* | ?
O=C(CN(Cc1ccc(Cl)cc1)C(=O)CNS(=O)(=O)c1ccc(F)cc1)NCC1CCCO1 (stereo not given) | -1% | -5% | 7% | · | -23% | -22%
COCCn1nnnc1C(c1cccs1)N1CCN2CCCC2C1 (stereo not given) | 19µM* | 0% | -5% | 0% | -27% | -7%
SMILES | PLK1 PBD inh | GCN5L2 inh | VDR inh | TDP1 block | TDP1 cell CPT | DT40 TDP1 no CPT
O=C(O)[C@H](Cc1c[nH]c2ccccc12)N1C(=O)C2=CCCC=C2C1=O | · | -8% | -8% | 8% | · | ·
O=[N+]([O-])c1ccc(/C=N/NS(=O)(=O)c2ccc(Cl)cc2)o1 | ? | -5% | -13% | 9% | 9.2µM* | 16µM*
CC1(C(=O)NCc2ccc(C(F)(F)F)cc2)CCN1Cc1ccccc1OC(F)F (stereo not given) | 6% | · | · | · | ? | 23µM*
COc1ccc(-c2noc(CCCC(=O)Nc3cccc(Cl)c3C)n2)cc1 | · | 2% | 10% | 4% | ? | ?
CCOc1ccc(CNC(=O)Cn2nc(C)c3c(C)n(-c4ccc(C)cc4)nc3c2=O)cc1 | 30µM* | -13% | -19% | -20% | ? | -13%
Cc1ccc(CC(=O)NCc2ccc(Cl)cc2)cc1 | 15µM* | 3% | ? | -7% | 4.6µM* | 3.7µM*
O=C(NC(=S)NNC(=O)c1ccccc1O)c1cccnc1 | ? | -17% | -3% | 1% | ? | 21µM*
Cc1ccc2nc(-c3cccnc3)c(NC3CCCCC3)n2c1 | 6% | 0% | -13% | -2% | ? | ?
COc1cc(-c2coc3c(C(=O)NCc4ccncc4)cccc23)ccc1O | -11% | · | · | · | -99% | -91%
CC(=O)c1cccc(NC(=O)c2sc(-n3nc(C)c(Cc4ccc5c(c4)OCO5)c3C)nc2C)c1 | · | -10% | 25% | -1% | 15µM* | 15µM*
COc1ccc(-c2nc(C)ncc2N=Nc2ccccc2)cc1 | -3% | -22% | -10% | 14% | ? | -44%
CCC(C)NC(=O)CSc1nnc(-c2ccc(C)cc2)c(-c2ccc(C)cc2)n1 (stereo not given) | · | 2% | 8% | 8% | ? | ?
Cc1c(C(=O)NCc2ccc3c(c2)OCO3)sc(=O)n1Cc1ccc(-c2ccccc2)cc1 | -9% | · | · | · | ? | -23%
O=C(NCCCO)C(=O)Nc1ccc2c(c1)N(S(=O)(=O)c1cccs1)CCC2 | 1% | -4% | 0% | 1% | ? | ?
CNc1cc(C)nc(-n2nc(C)cc2C)n1 | 1% | -2% | 3% | 0% | 5.8µM* | 5.2µM*

Bioassay records (PubChem BioAssay)
